Assay results taken from the supplement of paper PMC4022240.
± gives the standard deviation.

T1: HaloTag-ATRX ADD domain (163-292)
T1 chain: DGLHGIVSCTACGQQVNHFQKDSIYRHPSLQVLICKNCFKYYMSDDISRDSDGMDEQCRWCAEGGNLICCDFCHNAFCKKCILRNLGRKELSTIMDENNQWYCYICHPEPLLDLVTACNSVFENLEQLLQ


How the values were obtained:
Experiment in all cases: peptide microarray binding signal (635 nm), min-max normalized on array (fraction of array maximum); higher = stronger binding
Details in all cases: peptide region: Unmod H1 variant
[1] = molecular target: T1, HaloTag-ATRX ADD domain (163-292)
Procedure, shortened: (§1)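 Two probe formats were used for 1 h at 4°C: biotin-labelled HaloTag reader fusions (10 nM to 1 μM) with streptavidin-Alexa Fluor 647, and rabbit histone antibodies (1:10,000 to 1:2,000) with anti-rabbit Alexa 647. Both were applied to nitrocellulose arrays of histone 13-mer peptide–cellulose conjugates printed in triplicate with a Cy3 tracer and blocked overnight at 4°C. Signal was read at 635 nm and misprints at 532 nm on an Axon GenePix 4000B. Binding signal is expressed as the triplicate-spot mean intensity, min-max scaled for each library.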

[2] = molecular target: HaloTag-ING2 PHD (mouse Ing2 200-280)
Procedure, shortened: as §1

[3] = molecular target: anti-H3K4me3 antibody ab8580
Procedure, shortened: as §1

[4] = molecular target: anti-H3K9me3 antibody ab8898
Procedure, shortened: as §1

[5] = binder concentration: 1:2,000 dilution
[6] = binder concentration: 1:10,000 dilution

Binder	peptide microarray binding signal ([1]; binder concentration: 50 nM)	peptide microarray binding signal ([1]; binder concentration: 500 nM)	peptide microarray binding signal ([2]; binder concentration: 10 nM)	peptide microarray binding signal ([2]; binder concentration: 100 nM)	peptide microarray binding signal [3, 5]	peptide microarray binding signal [3, 6]	peptide microarray binding signal [4, 5]	peptide microarray binding signal [4, 6]
SKKSVKTPKKAKK [Unmod H1 variant S K K S V K T P K K A K K]	0.0224 ± 0.0075	0.00633 ± 9.9e-05	0.00113 ± 3.2e-05	0.00206 ± 0.00011	0.000359 ± 9.7e-06	0.000628 ± 6.7e-06	0.000121 ± 1.3e-06	0.000577 ± 6.2e-06
TKPGASKVATKTK [Unmod H1 variant T K P G A S K V A T K T K]	0.0164 ± 0.00041	0.0137 ± 0.0012	0.00215 ± 5e-05	0.00694 ± 0.00026	0.00117 ± 0.00015	0.00097 ± 9.9e-06	0.000302 ± 6.2e-06	0.000692 ± 7.3e-06
ASAAPEKPLAGKK [Unmod H1 variant A S A A P E K P L A G K K]	0.0171 ± 0.0014	0.0163 ± 0.00078	0.00603 ± 0.00016	0.0206 ± 0.0028	0.00151 ± 4.1e-05	0.00262 ± 0.00011	0.000891 ± 5.9e-05	0.00115 ± 2e-05
PAGPSVSELIVQA [Unmod H1 variant P A G P S V S E L I V Q A]	0.0127 ± 0.00021	0.00367 ± 0.00014	0.00203 ± 3.6e-05	0.00177 ± 3.1e-05	0.00111 ± 0.00011	0.00097 ± 2.6e-05	0.000438 ± 1.7e-05	0.00075 ± 7.9e-06
KKLKKATGASKKS [Unmod H1 variant K K L K K A T G A S K K S]	0.0152 ± 0.00029	0.00691 ± 0.0006	0.00161 ± 6.7e-05	0.0034 ± 0.00046	0.000396 ± 1.2e-05	0.000856 ± 8.9e-06	0.000257 ± 2.5e-05	0.000461
YDVEKNNSRIKLG [Unmod H1 variant Y D V E K N N S R I K L G]	0.0163 ± 0.00037	0.0175 ± 0.00085	0.00841 ± 0.00067	0.0132 ± 0.00014	0.000944 ± 1.6e-05	0.00114 ± 3e-05	0.000453 ± 1.5e-05	0.00075 ± 1.6e-05
IKLGIKSLVSKGT [Unmod H1 variant I K L G I K S L V S K G T]	0.0221 ± 0.0027	0.0236 ± 0.00098	0.00656 ± 0.00055	0.0191 ± 0.0018	0.00147 ± 3.9e-05	0.00262	0.00109 ± 2.9e-05	0.001441 ± 1.4e-05
IVQAASSSKERGG [Unmod H1 variant I V Q A A S S S K E R G G]	0.0196 ± 0.0029	0.0152 ± 0.00061	0.0112 ± 0.00078	0.0197 ± 0.0013	0.00279 ± 6.5e-05	0.00708 ± 0.00071	0.00216 ± 0.00024	0.00306 ± 0.00012
LNKKASSVETKPG [Unmod H1 variant L N K K A S S V E T K P G]	0.0199 ± 0.0032	0.0256 ± 0.00069	0.00776 ± 0.0013	0.0114 ± 0.00013	0.00126 ± 7.1e-05	0.00165 ± 3.2e-05	0.000921 ± 2e-05	0.00127 ± 4.6e-05
KTVKPKKVAKSPA [Unmod H1 variant K T V K P K K V A K S P A]	0.0149 ± 0.00058	0.0041 ± 5.8e-05	0.001552 ± 9.3e-06	0.00369 ± 0.00015	0.0005286 ± 5.1e-06	0.000799 ± 8.3e-06	0.000121 ± 2.7e-06	0.000461
KAKKPAATRKSSK [Unmod H1 variant K A K K P A A T R K S S K]	0.0344 ± 0.02	0.0133 ± 0.00041	0.00227 ± 5.2e-05	0.0068 ± 0.00046	0.000755 ± 1.4e-05	0.00103 ± 2.1e-05	0.000211 ± 2.2e-06	0.00075 ± 7.9e-06
ERGGVSLAALKKA [Unmod H1 variant E R G G V S L A A L K K A]	0.0175 ± 0.00043	0.0165 ± 0.00037	0.0122 ± 0.00043	0.0252 ± 0.0017	0.00283 ± 4.9e-05	0.00496 ± 0.00014	0.00225 ± 8.6e-05	0.00283 ± 4.9e-05
KSSKNPKKPKTVK [Unmod H1 variant K S S K N P K K P K T V K]	0.0196 ± 0.0037	0.0061 ± 0.00013	0.00185	0.003543 ± 3.1e-05	0.000774 ± 1.4e-05	0.000913	0.000181	0.00075 ± 7.9e-06
SETVPPAPAASAA [Unmod H1 variant S E T V P P A P A A S A A]	0.0132 ± 0.00014	0.00691 ± 0.00014	0.00448 ± 6.1e-05	0.00446 ± 0.00013	0.00151 ± 2.3e-05	0.00223 ± 4e-05	0.000891 ± 7.7e-05	0.00115 ± 2e-05
GTGASGSFKLNKK [Unmod H1 variant G T G A S G S F K L N K K]	0.01633 ± 0.00015	0.00986 ± 0.0013	0.00251 ± 5.1e-05	0.00539 ± 0.00089	0.000547 ± 1.9e-05	0.00114 ± 3e-05	0.0003926 ± 3.9e-06	0.00121 ± 3.2e-05
TKTKATGASKKLK [Unmod H1 variant T K T K A T G A S K K L K]	0.032 ± 0.02	0.0136 ± 0.00069	0.00257 ± 9.1e-05	0.00829 ± 0.00095	0.000642 ± 2.2e-05	0.001027 ± 1e-05	0.000181	0.000519 ± 5.6e-06
KSPAKAKAVKPKA [Unmod H1 variant K S P A K A K A V K P K A]	0.0194 ± 0.0034	0.00619 ± 0.00021	0.00167 ± 3.4e-05	0.0159 ± 0.014	0.000283	0.000571 ± 1.1e-05	0.000196 ± 2.1e-06	0.000577 ± 6.2e-06
SKGTLVQTKGTGA [Unmod H1 variant S K G T L V Q T K G T G A]	0.0193 ± 0.0038	0.0147 ± 0.00052	0.003939 ± 2.1e-05	0.0162 ± 0.0012	0.000812 ± 6.2e-05	0.0012 ± 2.4e-05	0.000211 ± 2.2e-06	0.00075 ± 7.9e-06
AGKKAKKPAKAAA [Unmod H1 variant A G K K A K K P A K A A A]	0.0147 ± 0.00057	0.0114 ± 0.0028	0.00507 ± 0.00099	0.00539 ± 0.00095	0.000585 ± 4.5e-05	0.000856 ± 8.9e-06	0.000181	0.000692 ± 7.3e-06
LKKALAAAGYDVE [Unmod H1 variant L K K A L A A A G Y D V E]	0.0162 ± 0.00021	0.0149 ± 0.00063	0.00322 ± 3.5e-05	0.004606 ± 3.8e-05	0.000982 ± 5.9e-05	0.001655 ± 1.6e-05	0.000861 ± 5.4e-05	0.001211 ± 1.2e-05
